Measured potencies and affinities stand elsewhere. The source made the active and inactive calls.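 Rule for the calls: active = compounds lowering cell ATP signal with a fitted half-effect dose at most twice the top valid dose; inconclusive = flat curve with 30 to 70% signal loss, or bad fit; inactive = wrong direction, flat within 30%, or weaker than limit.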

This assay in a line: viability loss in HEK293 kidney cells – cell-based, cherry-picks, set 5, cytotoxicity control, dose response (AID 1053117).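 Note: more negative means greater loss of ATP signal and more cytotoxicity.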 The conditions noted are these: HEK293T viability, CellTiter-Glo ATP luminescence, 72 h; series mostly up to 26 µM. (In general: Cellular ATP, detected with luciferase, serves as a proxy for viable cell number.)
In the case of `C[C@@H]1CN([C@@H](C)CO)C(=O)c2cc(NC(=O)CCCN(C)C)ccc2O[C@@H]1CN(C)Cc1ccc(-c2ccccc2)cc1`, the outcome was inactive.

As for `N#C[C@H]1[C@H](c2ccccc2C2=CCCCC2)[C@H](CO)N1S(=O)(=O)c1ccccc1`, the outcome was inactive.

Take `CO[C@@H]1CN(C)C(=O)c2ccc(NC(=O)c3ccc(-c4ccccc4)cc3)cc2OC[C@@H](C)NC[C@@H]1C`: the call was inactive.

On to `Fc1cnc(N2CCN(c3ccccc3)CC2)nc1N1CCN(c2ccccc2)CC1`, for which the call was inactive.

Turning to `C[C@H](O)C#Cc1ccc2c(c1)O[C@H](CN(C)C)[C@@H](C)CN([C@@H](C)CO)S2(=O)=O`, the molecule was called inactive.

Turning to `Cc1ccc(S(=O)(=O)N2CC[C@@H]3[C@H]2c2cc(-c4cccc(C(=O)N(C)C)c4)ccc2N[C@@H]3CO)cc1`, the result was inactive.

Consider `COc1ccc(CN(C2CCCC2)S(=O)(=O)c2ccc(-n3cnnn3)cc2)cc1OC`, for which the outcome was inactive.

For the molecule `CN(C)C(=O)c1ccc(-c2ccc3c(c2)[C@H]2[C@H](CCN2C(=O)c2ccc(F)cc2)[C@@H](CO)N3C)cc1`, the molecule was called inactive.

`Cc1ccc(O)c(-c2cc(-c3cccc(Br)c3)n[nH]2)c1`: the molecule was called inactive.

On to `COC(=O)c1cn(CC(=O)NCc2ccco2)c2ccccc12`, for which the call was inactive.

As to `C[C@H](O)C#Cc1ccc2c(c1)O[C@H](CN(C)C)[C@@H](C)CN([C@H](C)CO)S2(=O)=O`, the molecule was classed as inactive.

Take `C[C@H](CO)N1C[C@H](C)[C@H](CN(C)C(=O)Nc2cccc3ccccc23)Oc2c(NC(=O)Nc3ccc(C(F)(F)F)cc3)cccc2C1=O`: the result was inactive.

With `N#C[C@@H]1[C@@H](c2ccccc2C2=CCCCC2)[C@H](CO)N1S(=O)(=O)c1ccccc1`, the call was inactive.

The values above are taken from PubChem BioAssay AID1053117 (Broad Institute, 2014).
